Activity calls are given as the source filed them. How the source made its calls: active means hit-call score of the fitted dose curve at least 0.9, where 1 is the maximum; inactive means score below 0.9.

In general, AC50 refers to the concentration giving half of the maximal activity seen.

A short description of test [1]: ATG_CRE_CIS: Attagene CIS-FACTORIAL HepG2 Assay for human cAMP Responsive Element (CRE) binding protein 3 (AID 2282926). The note with it: HepG2 CRE cis-reporter, Attagene multiplexed mRNA; actives raise or lower the signal. A digest of the protocol:
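Endogenous transcription factor activity read via CRE-regulated reporter transcripts in transfected HepG2 cells. After 24 h exposure, RNA was reverse-transcribed, amplified, fluorescently labelled and sized by capillary electrophoresis; gain or loss fitted against DMSO.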

The target of test [2] is CCAAT/enhancer-binding protein beta (Homo sapiens) (UniProt P17676). Put plainly: ATG_C_EBP_CIS: Attagene CIS-FACTORIAL HepG2 Assay for human CCAAT/Enhancer Binding Protein (C/EBP) beta (AID 2282927). The settings on record: HepG2 Attagene cis-factorial transcription factor reporter; actives raise or lower the signal. The method in brief:
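Endogenous transcription factor activity in human liver HepG2 cells is inferred from induction of a CEBPB-linked reporter mRNA. Exposure lasts 24 h; activity is fitted in both directions relative to DMSO.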

Test [3] is described as follows: ATG_CMV_CIS: Attagene CIS-FACTORIAL HepG2 Assay for human CMV (Internal Marker) (AID 2282928).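 Further: endpoint acts as a background internal control marker rather than a target.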 The settings on record: HepG2 CMV promoter reporter, transcription factor profiling; actives raise or lower the signal. The method in brief:
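Readout: fluorescent reporter cDNA fragments separated by capillary electrophoresis after RT-PCR and HpaI cut. Cells: HepG2 carrying transfected cis-promoter reporter constructs, dosed 24 h. Endpoint serves as background internal-marker control, fit bidirectionally versus DMSO.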

Test [4] in a line: ATG_AP_1_CIS: Attagene CIS-FACTORIAL HepG2 Assay for human Activator Protein 1 (AP-1) (AID 2282931). The settings on record: HepG2 Attagene cis-factorial AP-1 reporter mRNA; actives raise or lower the signal. The method in brief:
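Reporter transcripts were measured 24 h after dosing by RT-PCR and capillary electrophoresis of fluorescent fragments. Cells: HepG2 carrying transfected cis-regulated reporter constructs reading endogenous factor activity. Gain or loss fitted against DMSO.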

Test [5] is described as follows: ATG_AP_2_CIS: Attagene CIS-FACTORIAL HepG2 Assay for human Activator Protein 2 (AP-2) (AID 2282932). The note with it: HepG2 AP-2 cis-reporter, Attagene transcription factor profiling; actives raise or lower the signal. A digest of the protocol: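 Transiently transfected HepG2 cells are exposed to chemical for 24 h. Reporter transcripts are then measured as fluorescence following RT-PCR and capillary separation, and gain- or loss-of-signal is fitted relative to DMSO.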

Test [6] can be described thus: ATG_BRE_CIS: Attagene CIS-FACTORIAL HepG2 Assay for human Bone Morphogenetic Protein (BMP) Response Element (BRE) (AID 2282933). The settings on record: HepG2 BMP response element reporter, Attagene transcription factor profiling; actives raise or lower the signal. The method in brief:
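Endogenous transcription factor activity read in transiently transfected HepG2 cells after 24 h chemical exposure. Bidirectional curve fitting against DMSO; readout is reporter transcript level by RT-PCR with capillary electrophoresis of labelled products.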

Test [7] addresses Transcription factor E2F1 (Homo sapiens) (UniProt Q01094). Put plainly: ATG_E2F_CIS: Attagene CIS-FACTORIAL HepG2 Assay for human E2F Transcription Factor 1 (AID 2282935). The settings on record: HepG2 Attagene cis-reporter, E2F reporter RNA transcripts; actives raise or lower the signal. The method in brief:
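Fluorescent RT-PCR products, digested with HpaI for 2 h at 37 C, are separated by capillary electrophoresis. Source RNA comes from transfected HepG2 cultures treated for 24 h.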

A short description of test [8]: ATG_E_Box_CIS: Attagene CIS-FACTORIAL HepG2 Assay for human Enhancer Box (E-box) (AID 2282936). The note with it: HepG2 E-box cis-reporter transcription, actives raise or lower the signal. A digest of the protocol: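 Fluorescent reporter fragments separated by capillary electrophoresis gave the signal; mRNA came from HepG2 cells transfected with cis-element reporters and treated 24 h. Curves fitted bidirectionally relative to DMSO controls.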

Test [9] can be described thus: ATG_M_61_CIS: Attagene CIS-FACTORIAL HepG2 Assay for M61 Transcription Factor (Internal Marker) (AID 2282937). The note with it: HepG2 Attagene CIS-FACTORIAL M61 internal marker reporter; actives raise or lower the signal. A digest of the protocol: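 Readout: fluorescent reporter mRNA fragments resolved by capillary electrophoresis after RT-PCR. Transiently transfected human HepG2 cells carried MRTU constructs reporting endogenous TF activity; 24 h chemical exposure; gain or loss of signal fitted relative to DMSO.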

Test [10] in a line: ATG_EGR_CIS: Attagene CIS-FACTORIAL HepG2 Assay for human Early Growth Response 1 (EGR1) (AID 2282938). The settings on record: HepG2 Attagene CIS-FACTORIAL EGR reporter mRNA; actives raise or lower the signal. The method in brief:
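Read-out: fluorescent reporter-mRNA fragments resolved by capillary electrophoresis after RT-PCR, 24 h post-dose in transiently transfected HepG2. Endogenous transcription-factor activity reported via cis-element-regulated reporter units; gain or loss fitted relative to DMSO.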

Test [11] in a line: ATG_M_19_CIS: Attagene CIS-FACTORIAL HepG2 Assay for M19 Transcription Factor (Internal Marker) (AID 2282939). The note with it: HepG2 Attagene CIS-FACTORIAL M19 internal marker reporter; actives raise or lower the signal. The method in brief:
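Internal marker readout, fitted in both directions against DMSO, from HepG2 cells carrying transfected cis-element reporter constructs; RT-PCR and capillary electrophoresis of reporter mRNA after 24 h exposure.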

Test [12] is described as follows: ATG_GATA_CIS: Attagene CIS-FACTORIAL HepG2 Assay for human GATA Binding Protein (AID 2282944). The settings on record: HepG2 GATA cis-element reporter, Attagene multiplex mRNA; actives raise or lower the signal. The method in brief:
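Reporter transcripts from a GATA cis-regulated unit, among multiplexed reporters in transfected HepG2 cells, were measured by RT-PCR with capillary electrophoresis after 24 h dosing. Induction or loss scored relative to DMSO.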

The nature of test [13]: ATG_GLI_CIS: Attagene CIS-FACTORIAL HepG2 Assay for human Zinc Finger Protein GLI1 (AID 2282945). The settings on record: HepG2, Attagene cis-factorial reporter mRNA, GLI element; actives raise or lower the signal. A digest of the protocol:
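Bidirectional curve fits relative to DMSO, using reporter mRNA levels from RT-PCR plus capillary electrophoresis. Cells were HepG2 transiently carrying cis-regulated reporter constructs, harvested 24 h after dosing.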

The nature of test [14]: ATG_ISRE_CIS: Attagene CIS-FACTORIAL HepG2 Assay for human Interferon Regulatory Factor 1 (IRF1) binding to an Interferon-Stimulated Response Element (ISRE) (AID 2282948). The note with it: HepG2 ISRE cis-reporter (Attagene), mRNA transcription readout; actives raise or lower the signal. The method in brief:
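Read-out: fluorescent RT-PCR products resolved by capillary electrophoresis, reporting endogenous transcription factor activity via ISRE-driven reporter mRNA in transfected HepG2 cells dosed for 24 h; gain or loss fitted relative to DMSO.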

Test [15] is described as follows: ATG_M_32_CIS: Attagene CIS-FACTORIAL HepG2 Assay for M32 Transcription Factor (Internal Marker) (AID 2282949).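 Further: background control marker of the multiplexed CIS panel rather than a real target.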 The note with it: HepG2 Attagene cis-factorial M32 reporter, mRNA; actives raise or lower the signal. The method in brief:
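Transient MRTU transfection of HepG2; 24 h compound treatment; TriZol RNA, oligo(dT) RT, reporter PCR, 6-FAM primer extension, HpaI cut, CE. Gain/loss of signal vs DMSO.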

A short description of test [16]: ATG_MRE_CIS: Attagene CIS-FACTORIAL HepG2 Assay for human Metal Responsive Element (MRE) (AID 2282954). The note with it: HepG2 MRE cis-reporter transcription, Attagene multiplex; actives raise or lower the signal. The method in brief:
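Multiplexed cis-reporter assay in human HepG2 liver cells, 24 h incubation with test chemical. Reporter transcripts measured by RT-PCR and capillary electrophoresis; values from bidirectional curve fitting versus DMSO.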

Test [17] has as its target Paired box protein Pax-6 (Homo sapiens) (UniProt P26367). Put plainly: ATG_Pax6_CIS: Attagene CIS-FACTORIAL HepG2 Assay for human Paired Box 6 (PAX6) (AID 2282956). The settings on record: HepG2 CIS-FACTORIAL PAX6 reporter transcription, RNA readout; actives raise or lower the signal. The method in brief: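 Readout: reporter transcript fluorescence after RT-PCR and capillary electrophoresis. Cells: HepG2, transiently transfected with cis-regulated MRTUs. Exposure 24 h. Gain or loss of signal fitted bidirectionally relative to DMSO.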

Test [18] in a line: ATG_PXRE_CIS: Attagene CIS-FACTORIAL HepG2 Assay for human Pregnane X Receptor Element (PXRE) (AID 2282957). The settings on record: HepG2 Attagene CIS-FACTORIAL PXRE reporter, mRNA; actives raise or lower the signal. A digest of the protocol: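 Reporter transcripts under endogenous PXR-responsive cis-regulation quantified from total RNA of transfected HepG2 cells 24 h post-dosing, via RT-PCR with fluorescent primer extension and capillary electrophoresis. Gain or loss of signal fitted against DMSO baseline.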

Test [19] addresses Transcription factor Sp1 (Homo sapiens) (UniProt P08047). The test can be described thus: ATG_Sp1_CIS: Attagene CIS-FACTORIAL HepG2 Assay for human Specificity Protein 1 (Sp1) (AID 2282961). The note with it: HepG2 Sp1 cis-reporter transcription, actives raise or lower the signal. A digest of the protocol:
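Read-out: fluorescence of 6-FAM-labeled, HpaI-digested RT-PCR products separated by capillary electrophoresis. HepG2 cells carried transfected cis-element reporter units and were exposed to chemicals for 24 h; gain or loss of signal fitted relative to DMSO.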

The target in test [20] is Signal transducer and activator of transcription 3 (Homo sapiens) (UniProt P40763). Put plainly: ATG_STAT3_CIS: Attagene CIS-FACTORIAL HepG2 Assay for human Signal Transducer and Activator of Transcription 3 (STAT3) (AID 2282963). The note with it: HepG2, Attagene cis-factorial STAT3 reporter transcription; actives raise or lower the signal. The method in brief: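 Cis-factorial format: endogenous transcription factors in HepG2 drive transfected reporter units. After 24 h treatment, reporter RNA was reverse-transcribed, amplified, FAM-labelled and HpaI-digested before CE analysis; activity scored in both directions against DMSO.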
Signal transducer and activator of transcription 3 (Homo sapiens), sequence (P40763 whole entry, looked up): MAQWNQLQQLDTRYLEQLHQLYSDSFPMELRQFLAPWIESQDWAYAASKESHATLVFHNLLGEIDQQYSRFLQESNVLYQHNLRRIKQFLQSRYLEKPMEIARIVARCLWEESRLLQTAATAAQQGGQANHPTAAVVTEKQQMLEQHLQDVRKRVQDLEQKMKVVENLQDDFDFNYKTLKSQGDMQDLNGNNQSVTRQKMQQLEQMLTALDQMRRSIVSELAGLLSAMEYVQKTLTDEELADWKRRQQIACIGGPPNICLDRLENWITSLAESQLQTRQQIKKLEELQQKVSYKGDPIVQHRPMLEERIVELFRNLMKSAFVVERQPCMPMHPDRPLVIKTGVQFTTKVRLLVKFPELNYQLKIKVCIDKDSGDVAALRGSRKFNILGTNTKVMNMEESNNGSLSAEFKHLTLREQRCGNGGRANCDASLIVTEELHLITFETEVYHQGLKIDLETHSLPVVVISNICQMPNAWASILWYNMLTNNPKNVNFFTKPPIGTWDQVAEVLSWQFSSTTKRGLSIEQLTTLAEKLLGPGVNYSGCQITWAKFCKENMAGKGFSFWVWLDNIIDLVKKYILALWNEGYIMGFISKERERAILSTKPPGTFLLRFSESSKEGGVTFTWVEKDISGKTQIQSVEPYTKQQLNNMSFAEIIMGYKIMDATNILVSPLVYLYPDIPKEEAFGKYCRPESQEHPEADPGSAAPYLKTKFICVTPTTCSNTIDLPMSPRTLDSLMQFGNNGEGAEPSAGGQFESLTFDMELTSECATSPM

Transcription factor E2F1 (Homo sapiens), sequence (Q01094 whole entry, looked up): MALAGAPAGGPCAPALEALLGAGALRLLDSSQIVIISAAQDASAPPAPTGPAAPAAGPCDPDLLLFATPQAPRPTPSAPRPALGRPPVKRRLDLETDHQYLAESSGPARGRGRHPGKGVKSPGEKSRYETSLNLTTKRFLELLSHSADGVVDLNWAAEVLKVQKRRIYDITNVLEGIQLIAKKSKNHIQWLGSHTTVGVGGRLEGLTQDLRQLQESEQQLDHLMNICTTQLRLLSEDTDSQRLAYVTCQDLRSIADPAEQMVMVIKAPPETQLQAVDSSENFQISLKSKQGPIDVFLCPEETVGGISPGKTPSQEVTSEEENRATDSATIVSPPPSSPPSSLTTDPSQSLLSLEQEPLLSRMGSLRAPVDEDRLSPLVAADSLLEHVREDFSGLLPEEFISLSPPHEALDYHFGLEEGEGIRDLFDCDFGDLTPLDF
Transcription factor Sp1 (Homo sapiens), sequence (P08047 whole entry, looked up): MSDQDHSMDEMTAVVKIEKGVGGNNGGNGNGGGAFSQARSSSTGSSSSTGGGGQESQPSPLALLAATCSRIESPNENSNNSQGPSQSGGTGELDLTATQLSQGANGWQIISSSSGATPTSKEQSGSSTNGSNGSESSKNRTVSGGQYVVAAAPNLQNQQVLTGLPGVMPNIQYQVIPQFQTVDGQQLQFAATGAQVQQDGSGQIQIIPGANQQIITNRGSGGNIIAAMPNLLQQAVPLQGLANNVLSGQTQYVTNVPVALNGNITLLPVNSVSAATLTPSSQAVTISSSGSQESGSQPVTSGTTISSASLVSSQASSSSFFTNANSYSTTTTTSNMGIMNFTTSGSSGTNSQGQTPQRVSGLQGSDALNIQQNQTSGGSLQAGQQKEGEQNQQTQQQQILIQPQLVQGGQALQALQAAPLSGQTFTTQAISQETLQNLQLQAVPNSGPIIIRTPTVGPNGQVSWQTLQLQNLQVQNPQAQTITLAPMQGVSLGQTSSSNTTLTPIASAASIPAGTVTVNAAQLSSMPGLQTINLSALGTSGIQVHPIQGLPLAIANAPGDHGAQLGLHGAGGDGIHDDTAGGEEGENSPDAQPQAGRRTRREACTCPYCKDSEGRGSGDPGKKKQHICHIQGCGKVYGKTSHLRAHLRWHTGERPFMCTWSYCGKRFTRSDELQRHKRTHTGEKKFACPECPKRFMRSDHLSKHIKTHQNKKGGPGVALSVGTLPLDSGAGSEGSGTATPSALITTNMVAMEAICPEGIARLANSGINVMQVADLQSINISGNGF
Paired box protein Pax-6 (Homo sapiens), sequence (P26367 whole entry, looked up): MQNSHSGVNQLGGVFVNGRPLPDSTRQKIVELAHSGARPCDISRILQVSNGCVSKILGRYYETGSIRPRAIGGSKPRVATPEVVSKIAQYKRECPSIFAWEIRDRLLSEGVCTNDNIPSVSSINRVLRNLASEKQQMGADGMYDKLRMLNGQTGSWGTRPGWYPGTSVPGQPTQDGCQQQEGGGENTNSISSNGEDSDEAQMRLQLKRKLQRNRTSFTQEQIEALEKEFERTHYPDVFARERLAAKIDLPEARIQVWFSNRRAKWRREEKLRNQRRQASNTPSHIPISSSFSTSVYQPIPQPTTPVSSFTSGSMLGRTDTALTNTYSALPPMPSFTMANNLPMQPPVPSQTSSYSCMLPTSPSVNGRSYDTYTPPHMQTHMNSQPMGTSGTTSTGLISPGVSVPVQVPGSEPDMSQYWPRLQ
CCAAT/enhancer-binding protein beta (Homo sapiens), sequence (P17676 whole entry, looked up): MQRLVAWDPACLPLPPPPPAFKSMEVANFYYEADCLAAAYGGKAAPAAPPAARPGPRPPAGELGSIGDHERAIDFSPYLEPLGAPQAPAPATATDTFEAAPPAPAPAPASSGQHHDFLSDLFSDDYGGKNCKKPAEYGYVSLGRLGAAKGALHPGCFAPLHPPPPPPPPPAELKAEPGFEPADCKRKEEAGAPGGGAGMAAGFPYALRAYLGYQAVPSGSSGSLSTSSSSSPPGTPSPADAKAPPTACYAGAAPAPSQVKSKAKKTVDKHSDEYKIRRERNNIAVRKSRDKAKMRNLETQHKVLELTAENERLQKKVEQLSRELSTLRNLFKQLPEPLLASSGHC

`c1ccc2c(c1)Oc1ccccc1S2`: the outcome in test [1], in test [2], in test [3], in [4], in test [5] and in test [6] was inactive. Moreover, the outcome in test [7], in test [9], in test [10], in test [11], in [12] and in test [14] was inactive. Further, the molecule was called inactive in [15], in [16], in test [17], in test [18] and in test [20]. The half-maximal activity concentration (AC50) was 57.3 µM (active) in [8], 173 µM (active) in [13] and 155 µM (active) in [19].

On to `NC(=O)c1ccc([N+](=O)[O-])cc1Cl`, for which the result in test [1], in test [2], in test [3], in test [4], in test [5] and in test [6] was inactive. The result in [7], in [8], in [9], in [10], in [11] and in [12] was inactive. For the same molecule, the molecule was classed as inactive in test [13], in [14], in test [15], in test [16], in [17] and in test [18]. The call in [19] and in test [20] was inactive.

For `C=C(C)C(=O)OCC1CCCO1` (stereo not given), the call in [1], in [2], in test [3], in test [4], in [5] and in [6] was inactive. The result in test [7], in test [8], in [9], in test [10], in test [11] and in [12] was inactive. The result in [13], in test [14], in test [15], in [16], in [17] and in test [18] was inactive. The molecule was called inactive in [19] and in [20].

Turning to `CNC[C@H](O)[C@@H](O)[C@H](O)[C@H](O)CO`, the molecule was classed as inactive in [1], in test [2], in test [3], in test [4], in [5] and in test [6]. Further, the molecule was called inactive in test [7], in test [8], in test [9], in test [10], in [11] and in test [12]. The outcome in [13], in test [14], in test [15], in test [16], in test [17] and in test [19] was inactive. In test [20], the molecule was called inactive. Moreover, in test [18], the AC50 is 26 µM (active).

These data come from PubChem BioAssay (EPA / NIEHS).
